A number with no mark means an inactive call. Active and inactive are the calls of the source. The rule behind the calls is not given here.
experiment: Mouse Th1 T cell differentiation assay for inhibitors of ROR gamma transcriptional activity; conditions: mouse naive CD4 T cells, Th1 IFN-g flow cytometry; activity: at 30 µM, active compounds read high unless noted; outcome: at 3 µM unless noted
Text: NIH Molecular Libraries Probe Production Network [MLPCN] NIH Chemical Genomics Center [NCGC] MLPCN Grant: R03 DA026211-01 Assay Provider: Dan Littman, New York University Keywords: NIH Roadmap, MLPCN, MLI, MLSMR, qHTS, NCGC, qHTS, nuclear hormone receptor, retinoic acid-related orphan receptor, ROR gamma Assay Overview: The retinoic acid-related orphan receptor (ROR) gamma is a transcription factor that has a central role in the differentiation of Th17 cells, a subset of T helper cells that secrete the inflammatory cytokines IL-17a, IL-17f, and IL-22. Th17 cells have been implicated in graft versus host disease, autoimmune disease and asthma. ROR gamma is induced in naive T helper cells in the presence of TGF-beta combined with IL-6, IL-21, or IL-23, and thereafter directs the expression of the Th17 lineage cytokines. To confirm the selectivity of ROR gamma inhibitors, compounds with strong inhibitory activities on Th17 cells were tested in a mouse Th1 T cell differentiation assay. T cells differentiate into Th1 cells in the presence of IL-12 and IL-2. […] Th1 differentiation was tracked by the induction of interferon gamma (IFN-g) expression as measured by an anti-IFN-g antibody using flow cytometry.
Assay Protocol Summary: Cells from lymph nodes and spleens derived from six to eight week old IL17a-GFP mice (Biocytogen LLC) were used for T cell purification. B220- cells were isolated on an autoMACS Pro with bead depletion of B220+ cells (Miltenyi). Naive CD4+ T cell were further purified as TCRb+CD8- DAPI- CD19- CD4+CD25- CD62L+CD44low/Int by cell sorting on a FACSAria (BD). Cells were cultivated in an incubator at 37 C and 5% CO2 in RPMI 1640 medium (Invitrogen) supplemented with 10% (vol/vol) heat-inactivated FBS (Hyclone), penicillin-streptomycin, 2 mM glutamine and 0.1 mM nonessential amino acids. Cells were seeded on day 0 at a density of 0.4E5 cells per ml in 96-well plates coated with anti-CD3e (5 ug/ml) and anti-CD28 (10 ug/ml). Cells were cultured for 4~5 days in Th1 [IL-12 (10 ng/ml), IL-2 (100 U/ml), anti-IL-4] condition. […]

SMILES	outcome	activity
COc1cc(O)c(C(CC(=O)N2CC(C)CC(C)C2)c2ccc3c(c2)OCO3)c(OC)c1 (stereo not drawn)	inactive	
CC1CCCN(C(=O)CC(c2ccc3c(c2)OCO3)c2ccc3ccccc3c2O)C1 (stereo not drawn)		32.5% [at 25 µM, active compounds read high]
COc1cc(O)c(C(CC(=O)N2CCCC(C)C2)c2ccccc2OC)c(OC)c1 (stereo not drawn)		46.1%
